Experimental data from PubChem BioAssay AID1159580 (chemical genetic matrix, 2015).
Out of some 5,500 compounds screened, about 2,000 (36%) were called active. Another 18% or so got no clear call; they are omitted. Rule as the data show it: active = normalized growth mostly below about 0.91 (no sharp cut-off); inconclusive = no clear call, values can overlap the other calls; inactive = mostly above about 0.92. The list shows a part of the results.

Assay: chemical genetic growth profiling, strain panel (AID 1159580);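 also: tested at 20 µM; growth read once vehicle control cultures reached saturation at 30 °C; 1 = growth at the plate median or of vehicle wells; lower values mean less growth of the strain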
Conditions: S. cerevisiae deletion strains, growth OD

Measured: normalized growth

CC(=O)Nc1ccc([N+](=O)[O-])cc1[N+](=O)[O-]
active: locus YAR019C, strain CDC15, stronger effect = lower value 0.619 | locus YDL101C, strain DUN1, stronger effect = lower value 0.671 | locus YDL132W, strain cdc53, stronger effect = lower value 0.838 | locus YDL214C, strain PRR2, stronger effect = lower value 0.165 | locus YDR054C, strain cdc34, stronger effect = lower value 0.625 | locus YDR477W, strain SNF1, stronger effect = lower value 0.188 | locus YER123W, strain YCK3, stronger effect = lower value 0.114 | locus YER133W, strain GLC7, stronger effect = lower value 0.131 | locus YFL029C, strain CAK1, stronger effect = lower value 0.605 | locus YFR019W, strain FAB1, stronger effect = lower value 0.27 | locus YGR040W, strain KSS1, stronger effect = lower value 0.206 | locus YGR052W, strain FMP48, stronger effect = lower value 0.175 | locus YGR092W, strain DBF2, stronger effect = lower value 0.349 | locus YHR030C, strain SLT2, stronger effect = lower value 0.123 | locus YHR079C, strain IRE1, stronger effect = lower value 0.388 | locus YHR082C, strain KSP1, stronger effect = lower value 0.205 | locus YHR205W, strain SCH9, stronger effect = lower value 0.0559 | locus YJL095W, strain BCK1, stronger effect = lower value 0.174 | locus YJL157C, strain FAR1, stronger effect = lower value 0.307 | locus YJR066W, strain TOR1 (second series), stronger effect = lower value 0.145 | locus YJR066W, strain TOR1, stronger effect = lower value 0.152 | locus YKL048C, strain ELM1, stronger effect = lower value 0.707 | locus YKL067W, strain YNK1, stronger effect = lower value 0.284 | locus YKL101W, strain HSL1, stronger effect = lower value 0.534 | locus YKL193C, strain SDS22, stronger effect = lower value 0.753 | locus YKL203C, strain TOR2, stronger effect = lower value 0.213 | locus YLR113W, strain HOG1, stronger effect = lower value 0.153 | locus YLR133W, strain CKI1, stronger effect = lower value 0.438 | locus YLR403W, strain SFP1, stronger effect = lower value 0.21 | locus YML070W, strain DAK1, stronger effect = lower value 0.202 | locus YMR205C, strain PFK2 (second series), stronger effect = lower value 0.511 | locus YMR277W, strain FCP1, stronger effect = lower value 0.668 | locus YNL020C, strain ARK1, stronger effect = lower value 0.558 | locus YNL161W, strain CBK1, stronger effect = lower value 0.722 | locus YNL183C, strain NPR1, stronger effect = lower value 0.105 | locus YNL222W, strain SSU72, stronger effect = lower value 0.711 | locus YNL307C, strain MCK1 (second series), stronger effect = lower value 0.241 | locus YOL078W, strain AVO1, stronger effect = lower value 0.679 | locus YOL136C, strain PFK27, stronger effect = lower value 0.227 | locus YOR061W, strain CKA2, stronger effect = lower value 0.587 | locus YOR119C, strain RIO1, stronger effect = lower value 0.196 | locus YOR231W, strain MKK1, stronger effect = lower value 0.396 | locus YPL031C, strain PHO85, stronger effect = lower value 0.213 | locus YPL153C, strain RAD53, stronger effect = lower value 0.271 | locus YPL204W, strain HRR25, stronger effect = lower value 0.276 | locus YPL256C, strain CLN2, stronger effect = lower value 0.164 | strain TSCII, stronger effect = lower value 0.587
inactive: locus YBL105C, strain PKC1, stronger effect = lower value 0.925 | locus YBR135W, strain CKS1, stronger effect = lower value 0.911 | locus YBR136W, strain MEC1, stronger effect = lower value 0.922 | locus YBR160W, strain CDC28, stronger effect = lower value 0.918 | locus YDL017W, strain CDC7, stronger effect = lower value 0.927 | locus YDL028C, strain MPS1, stronger effect = lower value 0.924 | locus YDL108W, strain KIN28, stronger effect = lower value 0.912 | locus YDR052C, strain DBF4, stronger effect = lower value 0.931 | locus YDR226W, strain ADK1, stronger effect = lower value 0.911 | locus YFL009W, strain cdc4, stronger effect = lower value 0.899 | locus YFR003C, strain YPI1, stronger effect = lower value 0.926 | locus YFR028C, strain CDC14, stronger effect = lower value 0.9 | locus YIL147C, strain SLN1, stronger effect = lower value 0.927 | locus YJL128C, strain PBS2, stronger effect = lower value 0.878 | locus YJR016C, strain ILV3, stronger effect = lower value 0.924 | locus YNL006W, strain LST8, stronger effect = lower value 0.927 | locus YNL207W, strain RIO2, stronger effect = lower value 0.909 | locus YOR329C, strain SCD5, stronger effect = lower value 0.929 | locus YPL209C, strain IPL1, stronger effect = lower value 0.915 | locus YPR025C, strain CCL1, stronger effect = lower value 0.92 | locus YPR106W, strain ISR1, stronger effect = lower value 0.926 | locus YPR111W, strain DBF20, stronger effect = lower value 0.902 | strain NNK1, stronger effect = lower value 0.931
